# Columns and labels:
# Test in all cases: PBM binding z-score (relative to random genomic background probes); higher = stronger binding; sequences stand for … in GC…GCGATTGACAGCGTAGAATGAAGG
# [1] = test system: RARb homodimer (NR concentration 270 nM)
# How it was run: (§1)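 Regression normalization was applied to scanned fluorescence from custom Agilent 4×180K protein-binding microarrays. Before scanning, arrays were incubated 1 h with ligand-free nuclear receptor dimers, and binding was detected with antibodies against each partner (one per run). Binding z-scores use the random background probes as reference.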
# [2] = test system: RARg:RXRa (NR concentration 270 nM, RXRa partner concentration 90 nM)
# How it was run: as §1
# [3] = test system: RARg homodimer (NR concentration 270 nM)
# How it was run: as §1
# [4] = test system: RXRa DBDmut IVT, anti-RXR (DBD mutation: RXRa K156A/R161A, NR concentration 90 nM)
# How it was run: as §1
# [5] = test system: RXRa homodimer (NR concentration 180 nM)
# How it was run: as §1
# [6] = test system: THRa:RXRa (NR concentration 90 nM, RXRa partner concentration 90 nM)
# How it was run: as §1
# [7] = test system: THRa homodimer (NR concentration 90 nM)
# How it was run: as §1
# [8] = test system: VDR homodimer (NR concentration 270 nM)
# How it was run: as §1
Sequence,PBM binding z-score [1],PBM binding z-score [2],PBM binding z-score [3],PBM binding z-score [4],PBM binding z-score [5],PBM binding z-score [6],PBM binding z-score [7],PBM binding z-score [8]
TCGTGTAGGTTAGTCGGGGCATTCAGCCAACATA,1.23,0.373,0.49,1.14,0.427,1.55,0.941,1.28
GCGACAGGGGCAAAGCAGGTTACCATAAGGTTGG,1.21,1.06,0.918,0.664,1.06,3.83,0.135,0.281
TCATGTAGATCAGCAGGTTAAGAAAGCTGGCCAA,-0.0199,-0.0908,-0.0942,0.626,0.381,0.195,-0.553,-0.749
ATCGGAAGGTCGAAGGTGAGTATACCCACCCGAA,1.44,2.82,2.27,0.152,3.19,1.4,-0.0912,0.449
TGTCAAAGTTGAAAGGTAACGTAAGTATCCACAC,1.36,2.23,1.4,-0.369,2.69,1.77,-0.382,-0.281
TCATATAGGTAAACAGGTGAACGTCCGTAAGTTA,0.948,0.887,0.712,1.31,1.28,1.12,0.353,0.243
TCTAGATGGTCACGGAGGTCACACACGACGGGTA,4.54,4.93,4.89,0.905,5.34,3.85,2.6,3.63
CCTATTAGTTGACTATAAGGGCAACCGAAGCTCG,1.42,1.15,0.934,0.543,0.351,1.79,0.969,0.425
ACTAGCAGGCCAAGGGTCACTCCAGATTAGTCCG,3.65,3.77,3.48,0.274,3.74,2.55,0.269,1
TCGAGAAGGTTACCAATGGGGCATTCAGCTTTCT,1.48,3.02,1.19,0.529,1.86,0.779,-0.839,-0.528
GCTATTTGGTCAGTAAAAGGTCACACACCGGTCG,5.41,5.36,4.76,0.964,5.44,3.91,2.43,2
CCTTACGGGTCAAGGTTAAAGCACGGGTGGTACG,3.57,5.08,4.78,0.827,5.39,3.06,1.01,1.43
GCTAGTAGTTGAAAGGGCAACCGAATGATTCTCG,1.73,1.22,0.96,0.488,1.47,0.474,-0.735,-0.34
TAACCAAGGTGAAGGTCGTTGATCCCTCTGTAGA,1.83,1.4,1.38,0.174,1.87,2.32,0.878,0.809
CCGACTGGGGCAAGGTAACCATAACGCACAGCCA,0.426,0.417,0.527,-0.495,0.481,0.522,0.219,-0.0983
AGAATGAGGTTATTAAGATCAGAGAATTGCGGTC,0.575,1.21,0.933,1.88,1.7,2.06,0.584,1.11
AGGATGAGGTTATACGTAGATCAGGGAAGAAAGT,1.66,1.85,1.16,1.66,2.27,2.39,1.27,1.08
CCTTACGGGTCACTCCAGGTTATAACATCGGAGT,3,4.24,3.97,1.31,4.36,5.32,0.437,1.19
CCTTATGGGTCACTGACAGGTTATAGCATTTGGA,3.37,5.28,3.89,1.05,4.43,2.59,0.464,0.502

Sequence,PBM binding z-score [1],PBM binding z-score [2],PBM binding z-score [3],PBM binding z-score [4],PBM binding z-score [5],PBM binding z-score [6],PBM binding z-score [7],PBM binding z-score [8]
ATCTCTAAGTAAAAGTTCAGTGAATCCCGAGGAT,2.23,1.54,1.99,1.09,0.961,0.533,-0.127,1.62
AGAATGAGGTTACCAAAGAACAGGGAAACGCTTG,0.612,1.93,1.35,0.909,2.36,2.59,0.733,0.342
ACTGTTAGTTGACTTAGGGCAACCGATACGACGC,1.09,1.22,1.25,0.609,0.472,1.51,0.731,0.453
TCGCCTAGGTCATTCAGGGGCCAGTATAGAAAGC,3.67,6.06,4.29,2.42,2.95,3.52,1,1.4
CAAACTAGGTCACCGGAAGGTCCAAGTCCGCATG,3.77,5.27,5.86,1.82,3.81,3.59,2.3,1.68
CGTCAGAGTTCAACTAAGGTAACGTAAAGCACGC,3.58,5.39,6.02,4.87,5.49,5.18,1.68,4.58
ATCGAAAGGTCGAGGTGAGTCTAGAGAAAGGGAA,2.89,4.34,4.48,0.715,4.46,3.01,0.76,0.695
CCTACTTGGCCATCAGGTCATTGATATCAACGTT,2.89,2.15,2.12,1.5,1.43,3.39,3.64,2.19
GCTAGTTGGTCAGTAAACGGTCACACACCGGTCG,2.63,1.5,1.33,-0.0327,0.347,0.155,-0.176,-0.361
ACTAGCAGGCCAAGTTTGGGTCACTCCAACAAAG,2.33,2.23,1.55,0.0144,0.704,2.47,1.05,0.157
CTCGAAAGGTCGGTTCAGGTGAGTATACGGATAA,2.52,2.64,2.62,1.52,2.23,5.09,1.1,2.34
TGTAGTTGGTCAAAGGTCACACACTCGAAATGCG,4.97,7.09,6.06,1.24,8.07,4.1,2.18,2.51
GCTGCTAGGTCAGGTTGGTCAGCTTACGGGTACG,2.84,2.41,3.46,0.504,0.756,1.8,0.808,0.197
CGAACGAGGGAATGAGTTGATAGCAAATGCCGAT,-0.933,-0.383,0.11,-0.064,-0.465,-0.489,-0.692,0.188
AGTCAAAGTTCACAAGGTAACGTAAGATTCAGCT,3.97,5.73,6.02,4.32,4.74,3.06,0.961,3.66
AGAATGAGGTTAATATCAGGGAAACAGAATACAT,0.835,1.84,1.48,1.22,2.14,2.36,0.795,0.82
TCTCGGAGGACACGAAAGGTCAGACCTCGACATC,4.65,4.84,5.27,1.39,4.1,3.73,1.55,1.14
TAGCCTAGGACATTCAGGGGCCAGTATAGAAAGC,0.77,0.352,0.546,-0.698,-0.1,0.588,-0.132,-0.236
ATCTCTCGGTAAAAGTTCAGTGAATCCCGAGGAT,2.43,1.76,2.03,0.823,0.954,0.761,0.0329,1.74

Sequence,PBM binding z-score [1],PBM binding z-score [2],PBM binding z-score [3],PBM binding z-score [4],PBM binding z-score [5],PBM binding z-score [6],PBM binding z-score [7],PBM binding z-score [8]
ACTATTAGTTGAGACGAGGGCAACCGTTAGGTTG,1.22,0.448,0.848,0.599,0.373,2.62,0.14,0.969
TAGCCTAGGTCATTAGGCCAGTATAGTACGCATC,2.93,3.47,3.8,1.54,2.1,2.4,0.34,0.922
ACTAGTTGGCCAGCTGAGGTCACACACAATTCGG,3.96,3.64,3.6,0.874,4.1,4.47,5.09,2.74
TCTTGTACATCAACAGGAGGTTAAGAAAGATCGA,0.799,0.549,0.344,0.744,0.927,0.755,-0.281,0.136
CAAACTAGGTCACGAAAGCTCAAAGTCGAATGAC,3.1,4.61,5.69,1.74,3.99,3.28,1.48,0.544
CCTTACTGGTCACTCCAGGTTATAGCATCGGAGT,1.42,0.885,1.32,0.271,0.519,3.26,1.03,0.805
TCTGCTAGGTCAGTGGGTCAGCTAACGAGCTGCC,3.84,3.92,4.5,0.404,2.23,1.94,0.337,-0.31
GCGACTGGGGCATGAGCAGGTTACCATAACTTAA,0.894,0.84,0.396,-0.489,0.385,0.664,-0.144,-0.116
AATAAAGGGTCACTAGGCCAGAGTAGGTACGAAT,4.18,5.83,6.43,2.48,5.89,2.82,0.263,2.36
ACTAGTTGGTCAGCTGACGTCACACACAATTCGG,0.958,0.549,0.913,0.433,0.459,0.178,0.155,-0.472
CCAGACAGGTGAGATGGTAACTCAGCCTCGATTA,0.103,0.164,0.225,-0.124,-0.0452,-0.143,0.146,0.202
ATATGTAGGTTATGGGGTCATTCAGTTTGCGCAT,4.16,5.29,3.67,2.9,6.67,4.35,4.19,7.28
GGAACGAGGGCAAAGTTGATAGTATCTGTCGACG,1.24,2.08,1.84,2.59,1.68,1.36,0.0529,1.64
TCTTGTAAATCAACAGGAGGTTAAGAAAGATCGA,0.787,0.681,0.518,1.04,1.11,0.911,-0.242,0.513
GCAGACAGGTGAAACGCAGGTAACTCGGGGTGGC,0.185,0.966,0.131,-0.847,0.633,1.55,-0.0919,-0.486
CCGAGTAGGTTATGGAGCATTCAGGCAACGGTGA,0.461,0.362,0.489,0.355,0.308,0.145,0.277,0.244
TCTAGTTGGTCAAAGGTTACACACTCGAAATGCG,2.96,4.04,2.46,1.54,4.59,2.37,1.01,1.23
TCTACTAGGTCAGTTGGTCAGCTAACGAGCTGCC,2.91,2.74,3.58,1.19,1.24,1.28,0.622,0.162
ACAGACAGATGAGTGAAGGTAACTCAGCTGGACG,-0.259,0.311,0.543,-0.223,0.367,0.16,-0.331,-0.0316

# Reference: the supplement of paper PMC6555819
